The source of these data is PubChem BioAssay (EPA / NIEHS).

The source made the active and inactive calls. Rule for the calls: active = hit-call score of the fitted dose curve at least 0.9, where 1 is the maximum; inactive = score below 0.9.

What is called AC50 is the concentration at which the activity in the assay is half-maximal.

Read-out in experiment [1]: Human Leukocyte Antigen - DR isotype (HLADR), HLA-DRA (gene 3122)
In words: BSK_3C_HLADR: BioMAP Diversity Plus: 3C Assay for Human Leukocyte Antigen - DR isotype (HLADR) Biomarker Activity (AID 2283019). Particulars: primary human endothelial cells (HUVEC); actives raise or lower the signal. The method, boiled down: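 Primary human umbilical vein endothelial cells (3C system) were dosed with compound and cell-surface HLA-DR was quantified by ELISA at 24 h. Activity was fitted bidirectionally against DMSO as negative control and baseline.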

Read-out in experiment [2]: Interleukin-8 (IL8), CXCL8 (gene 3576)
In words: BSK_3C_IL8: BioMAP Diversity Plus: 3C Assay for Interleukin-8 (IL8) Biomarker Activity (AID 2283020). Particulars: primary human endothelial cells (HUVEC); actives raise or lower the signal. The method, boiled down: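 Primary human umbilical vein endothelial cells were dosed for 24 h. IL-8 was quantified by ELISA and fitted bidirectionally against DMSO. Cytotoxicity was assessed in parallel cultures by SRB staining at 560 nm.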

Read-out in experiment [3]: Monokine induced gamma interferon (MIG), CXCL9 (gene 4283)
The experiment in a line: BSK_3C_MIG: BioMAP Diversity Plus: 3C Assay for Monokine induced gamma interferon (MIG) Biomarker Activity (AID 2283021). The conditions noted are these: primary human endothelial cells (HUVEC); actives raise or lower the signal. The method, boiled down:
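HUVEC primary endothelial cultures dosed with chemical; MIG quantified by ELISA at 24 h. Data fitted bidirectionally against DMSO control, with parallel SRB total-protein staining for cytotoxicity.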

Experiment [4] in a line: BSK_3C_SRB: Viability Assessment in the BioMAP Diversity Plus: 3C Assay (AID 2283023).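 Note: fitted both ways against DMSO so a hit may be signal rise or drop.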 The conditions noted are these: primary human endothelial cells (HUVEC). The procedure, abridged:
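Primary human umbilical vein endothelial cells in the 3C system were read 24 h after compound dosing. Total protein was stained with 0.1% sulforhodamine B after 10% TCA fixation and read at 560 nm, with bidirectional fitting against DMSO as baseline.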

Read-out in experiment [5]: Matrix Metallopeptidase 1 (MMP1), MMP1 (gene 4312)
In words: BSK_BE3C_MMP1: BioMAP Diversity Plus: BE3C Assay for Matrix Metallopeptidase 1 (MMP1) Biomarker Activity (AID 2283024). The conditions noted are these: primary human bronchial epithelial cells; actives raise or lower the signal. The procedure, abridged:
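Human primary bronchial epithelial cells (BE3C system) dosed for 24 h; MMP-1 quantified by ELISA. Bidirectional fit against DMSO; cytotoxicity tracked in parallel cultures by SRB total-protein staining.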

Read-out in experiment [6]: Pselectin, SELP (gene 6403)
In words: BSK_4H_Pselectin: BioMAP Diversity Plus: 4H Assay for Pselectin Biomarker Activity (AID 2283026). The conditions noted are these: primary human endothelial cells (HUVEC); actives raise or lower the signal. The method, boiled down: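 Primary human umbilical vein endothelial cells were treated 24 h, and cell-surface P-selectin was then quantified by ELISA. Bidirectional fit versus DMSO; cytotoxicity checked in parallel cultures by SRB total-protein staining.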

Experiment [7] can be described thus: BSK_4H_SRB: Viability Assessment in the BioMAP Diversity Plus: 4H Assay (AID 2283027).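 For AC50: curves fitted both ways versus DMSO so AC50 may be loss or gain.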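 Note: cells exposed to compound for 24 h before staining.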 Particulars: primary human endothelial cells (HUVEC). The procedure, abridged:
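Human umbilical vein endothelial cells were dosed with chemical and, after 24 h, fixed with 10% TCA, stained with 0.1% sulforhodamine B, and read at 560 nm to give total protein as a cytotoxicity measure. Bidirectional fitting relative to DMSO control.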

Experiment [8] in a line: BSK_BE3C_SRB: Viability Assessment in the BioMAP Diversity Plus: BE3C Assay (AID 2283028).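 For AC50: fitted both ways so AC50 may mark signal gain or loss versus DMSO.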 The conditions noted are these: primary human bronchial epithelial cells. The method, boiled down: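 Human primary bronchial epithelial cells were exposed to test chemicals for 24 h. Total protein in parallel cultures was then measured by staining with 0.1% sulforhodamine B after 10% TCA fixation, with absorbance read at 560 nm. Activity was fitted bidirectionally against DMSO.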

Read-out in experiment [9]: Thrombomodulin, THBD (gene 7056)
In words: BSK_3C_Thrombomodulin: BioMAP Diversity Plus: 3C Assay for Thrombomodulin Biomarker Activity (AID 2283029). Particulars: primary human endothelial cells (HUVEC); actives raise or lower the signal. The method, boiled down:
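Human umbilical vein endothelial cells were exposed to chemicals for 24 h; cell-surface thrombomodulin quantified by ELISA, with bidirectional fitting against DMSO baseline.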

Read-out in experiment [10]: Urokinase-type plasminogen activator receptor (uPAR), PLAUR (gene 5329)
In words: BSK_4H_uPAR: BioMAP Diversity Plus: 4H Assay for Urokinase-type plasminogen activator receptor (uPAR) Biomarker Activity (AID 2283030). Particulars: primary human endothelial cells (HUVEC); actives raise or lower the signal. The method, boiled down:
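Primary human umbilical vein endothelial cells were exposed to chemical for 24 h before cell-surface uPAR was quantified by ELISA. Activity was fitted bidirectionally against the DMSO negative control baseline.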

Read-out in experiment [11]: Human Leukocyte Antigen - DR isotype (HLADR), HLA-DRA (gene 3122)
In words: BSK_BE3C_HLADR: BioMAP Diversity Plus: BE3C Assay for Human Leukocyte Antigen - DR isotype (HLADR) Biomarker Activity (AID 2283032). The conditions noted are these: primary human bronchial epithelial cells; actives raise or lower the signal. The method, boiled down: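 Human primary bronchial epithelial cells (BE3C system) exposed to compound for 24 hours; cell-surface HLA-DR measured by ELISA, fitted bidirectionally relative to DMSO. Total protein by SRB in parallel cultures tracked cytotoxicity.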

Read-out in experiment [12]: Vascular cell adhesion molecule 1 (VCAM1), VCAM1 (gene 7412)
In words: BSK_4H_VCAM1: BioMAP Diversity Plus: 4H Assay for Vascular cell adhesion molecule 1 (VCAM1) Biomarker Activity (AID 2283033). Particulars: primary human endothelial cells (HUVEC); actives raise or lower the signal. The method, boiled down:
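Primary human umbilical vein endothelial cells, 4H stimulation system, treated for 24 h; cell-surface VCAM-1 quantified by ELISA. Bidirectional fitting against DMSO; cytotoxicity tracked by SRB total-protein staining in parallel cultures.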

Read-out in experiment [13]: Interferon-gamma inducible Protein 10 (IP10), CXCL10 (gene 3627)
In words: BSK_BE3C_IP10: BioMAP Diversity Plus: BE3C Assay for Interferon-gamma inducible Protein 10 (IP10) Biomarker Activity (AID 2283034). The conditions noted are these: primary human bronchial epithelial cells; actives raise or lower the signal. The method, boiled down: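 Primary human bronchial epithelial cells, with IP-10 measured by ELISA 24 hours after chemical dosing. Bidirectional fit against DMSO; cytotoxicity checked by SRB total protein staining in parallel cultures.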

Read-out in experiment [14]: Monokine induced gamma interferon (MIG), CXCL9 (gene 4283)
The experiment in a line: BSK_BE3C_MIG: BioMAP Diversity Plus: BE3C Assay for Monokine induced gamma interferon (MIG) Biomarker Activity (AID 2283035). The conditions noted are these: primary human bronchial epithelial cells; actives raise or lower the signal. The procedure, abridged:
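ELISA read-out of MIG in human lung bronchial epithelial primary cultures, 24 h post-dosing. Bidirectional curve fit vs DMSO baseline.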

Read-out in experiment [15]: Transforming growth factor beta 1 (TGFb1), TGFB1 (gene 7040)
In words: BSK_BE3C_TGFb1: BioMAP Diversity Plus: BE3C Assay for Transforming growth factor beta 1 (TGFb1) Biomarker Activity (AID 2283036). Particulars: primary human bronchial epithelial cells; actives raise or lower the signal. The procedure, abridged: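 Primary human bronchial epithelial cells dosed with chemical; TGF-b1 measured by ELISA 24 h after dosing. Bidirectional curve fitting against DMSO negative control; SRB total-protein staining in parallel cultures gauged cytotoxicity.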

Read-out in experiment [16]: Plasminogen activator inhibitor-1 (PAI1), SERPINE1 (gene 5054)
The experiment in a line: BSK_BE3C_PAI1: BioMAP Diversity Plus: BE3C Assay for Plasminogen activator inhibitor-1 (PAI1) Biomarker Activity (AID 2283037). Particulars: primary human bronchial epithelial cells; actives raise or lower the signal. The procedure, abridged:
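Primary human bronchial epithelial cells (BE3C system) exposed 24 h; PAI-1 quantified by ELISA. Parallel sulforhodamine B staining of total protein flags cytotoxicity. Bidirectional fit versus DMSO.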

Read-out in experiment [17]: urokinase plasminogen activator (uPA), PLAU (gene 5328)
In words: BSK_BE3C_uPA: BioMAP Diversity Plus: BE3C Assay for urokinase plasminogen activator (uPA) Biomarker Activity (AID 2283038).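 Note: uPA protein level quantified by ELISA in cell cultures; uPA read one day after compound addition.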 Particulars: primary human bronchial epithelial cells; actives raise or lower the signal. The procedure, abridged:
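Human primary bronchial epithelial cells were exposed to chemical for 24 h, then uPA levels were measured by ELISA. Responses were fitted bidirectionally against DMSO as negative control and baseline. Parallel SRB staining of total protein gauged overt cytotoxicity.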

Read-out in experiment [18]: Urokinase-type plasminogen activator receptor (uPAR), PLAUR (gene 5329)
In words: BSK_BE3C_uPAR: BioMAP Diversity Plus: BE3C Assay for Urokinase-type plasminogen activator receptor (uPAR) Biomarker Activity (AID 2283039).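 Note: cells exposed to compound for one day before measurement.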 Particulars: primary human bronchial epithelial cells; actives raise or lower the signal. The method, boiled down:
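Primary human bronchial epithelial cells dosed for 24 h; uPAR quantified by ELISA with bidirectional fitting against DMSO. Overt cytotoxicity assessed in parallel cultures by SRB total-protein staining (0.1% SRB, 560 nm).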

Read-out in experiment [19]: Vascular endothelial growth factor receptor 2 (Homo sapiens) (UniProt P35968)
The experiment in a line: BSK_4H_VEGFRII: BioMAP Diversity Plus: 4H Assay for Vascular endothelial growth factor receptor 2 (VEGFR2) Biomarker Activity (AID 2283031). The conditions noted are these: primary human endothelial cells (HUVEC); actives raise or lower the signal. The procedure, abridged:
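Primary human umbilical vein endothelial cells in the BioMAP 4H system were dosed with test chemical, and 24 h later VEGFRII was measured by ELISA. Activity was fitted bidirectionally against DMSO as negative control and baseline.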

On to `CC(C)C1(C)N=C(c2ncccc2C(=O)O)NC1=O` (stereo unspecified), for which the result in experiment [1], in experiment [2], in experiment [3], in experiment [4], in experiment [5] and in [6] was inactive. The outcome in [8], in experiment [9], in experiment [10], in experiment [11], in experiment [12] and in [13] was inactive. In addition, the result in experiment [14], in experiment [15], in experiment [16], in experiment [17] and in experiment [18] was inactive. In experiment [7], the AC50 was 0.454 µM (active).
In the case of `CC(C)=CC1C(C(=O)OCc2coc(Cc3ccccc3)c2)C1(C)C` (stereo unspecified), the AC50 in experiment [1] was 7.53 µM (active); in experiment [2], 9.03 µM (active); in [4] it was 13.7 µM (active); in experiment [8], 10.8 µM (active). For the same compound, the result in [3], in experiment [5], in [6], in experiment [7], in experiment [9] and in experiment [10] was inactive. The outcome in [11], in [13], in experiment [14], in experiment [15], in experiment [16] and in experiment [17] was inactive. Further, the outcome in experiment [18] was inactive.
For `CC1(C)C(C(=O)OC(C#N)c2cccc(Oc3ccccc3)c2)C1(C)C` (stereo unspecified), the outcome in experiment [1], in [2], in [3], in experiment [5], in [7] and in [9] was inactive. The outcome in experiment [10], in [19], in experiment [11], in experiment [12], in experiment [13] and in experiment [14] was inactive. The result in [15], in experiment [16], in experiment [17] and in experiment [18] was inactive. Also, the AC50 in [4] was 10.1 µM (active); in experiment [6] it was 12.9 µM (active); in experiment [8], 6.87 µM (active).
As to `Cc1cnc(C2=NC(C)(C(C)C)C(=O)N2)c(C(=O)O)c1` (stereo unspecified), the outcome in experiment [1], in [2], in experiment [3], in [4], in [5] and in experiment [6] was inactive. The outcome in experiment [7], in [8], in experiment [9], in [10], in experiment [11] and in experiment [13] was inactive. For the same compound, the result in experiment [14], in experiment [16], in experiment [17] and in [18] was inactive. Moreover, in [15], the AC50 was 4.93 µM (active).
Consider `Cc1nc(N(C)C)nc(OC(=O)N(C)C)c1C`, for which the outcome in experiment [1], in experiment [2], in experiment [3], in experiment [4], in [5] and in experiment [6] was inactive. Further, the result in experiment [7], in experiment [8], in experiment [9], in [10], in experiment [11] and in experiment [12] was inactive. Besides, the result in experiment [13], in experiment [14], in experiment [15], in experiment [16], in [17] and in [18] was inactive.
For the compound `O=P(O)(O)CCCl`, the outcome in experiment [1], in [2], in experiment [3], in experiment [4], in experiment [5] and in experiment [6] was inactive. Further, the outcome in experiment [7], in experiment [8], in experiment [9], in [10], in experiment [11] and in [13] was inactive. The result in experiment [14], in [15], in experiment [16], in [17] and in [18] was inactive.
